This note sets out measurements from PubChem BioAssay (NCATS).

Where “and” joins values, the source holds several entries; their conditions need not be identical. Equal values may be shown once. Results filed as inconclusive are left out. Calls of active or inactive are those of the source. Unless noted, the call rests on the fitted dose curve; in most records, active means well fitted curve in the direction sought with a large enough effect; inconclusive means small, poorly fitted or top-dose-only effect, or another doubt; inactive means no such curve, though single readings can be large; an effect the other way counts as inactive or inconclusive.

A short description of assay [1]: Cell Viability - SK-N-SH (AID 435; calls by dose curve;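 further: potency means the concentration at half of the fitted maximal effect; compound exposure lasted 40 h at 37 °C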). Particulars: SK-N-SH neuroblastoma cell viability qHTS. In a few lines: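 SK-N-SH human neuroblastoma cells (1500/well) were exposed to compounds in complete medium for 40 h at 37 °C, and intracellular ATP was then measured by CellTiter-Glo luminescence. AC50 was taken from Hill fits, normalized to DMSO and 100 uM tamoxifen.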

Assay [2] can be described thus: Cell Viability - LYMP2-001 (AID 921).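 Further: 0% = DMSO only and full inhibition = tetraoctylammonium bromide control wells; nearly all actives have a fitted effect of over 70% in size.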 Particulars: LYMP2-001 lymphoblastoid cell viability; series mostly up to 92.2 µM. In a few lines:
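Human lymphoblastoid cells (Coriell), 2500 per well, were preincubated 5 hr at 37 C, then exposed to compounds in complete medium for 24 hr at 37 C. Cellular ATP was read by CellTiter-Glo luminescence; AC50 from Hill fits of concentration-response data.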

Assay [3] is described as follows: Cell Viability - LYMP2-004 (AID 966).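 Further: plate controls were DMSO only for no effect and tetraoctylammonium bromide control for full effect; nearly all actives have a fitted effect of over 65% in size.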 Particulars: LYMP2-004 lymphoblastoid cell viability, qHTS; series mostly up to 92.2 µM. In a few lines: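 Human lymphoblastoid cells (2500/well) in complete medium were treated with compounds for 24 hr at 37 C, then intracellular ATP was measured by CellTiter-Glo luminescence. AC50 values came from Hill-equation fits of concentration-response data.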
On the technique in general: Quantitative high-throughput screening tests each substance at several concentrations.

The nature of assay [4]: Cell Viability - LYMP2-013 (AID 970).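 Further: 0% = DMSO only and full inhibition = tetraoctylammonium bromide control; nearly all actives have a fitted effect of over 55% in size.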 Particulars: LYMP2-013 lymphoblastoid cells viability; series mostly up to 92.2 µM. In a few lines: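 Human lymphoblastoid cells, 2500/well, were preincubated 5 hr at 37 C, then treated with compounds for 24 hr at 37 C in complete medium. Intracellular ATP was read by CellTiter-Glo luminescence; AC50 from Hill-equation fits of concentration-response data.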

The nature of assay [5]: Cell Viability - LYMP2-017 (AID 972). Further: nearly all actives have a fitted effect of over 55% in size. Further: potency means the concentration at half of the fitted maximal effect. Particulars: LYMP2-017 lymphoblastoid cell viability; series mostly up to 92.2 µM. The essentials: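 Human lymphoblastoid cells (2500/well) were seeded in complete medium, held 5 hr at 37 C, then exposed to compounds for 24 hr at 37 C. Intracellular ATP was read by CellTiter-Glo luminescence after 30 min at room temperature, with AC50 values from Hill-equation fits.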

Assay [6] in a line: Cell Viability - LYMP2-007 (AID 979).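 Further: cells exposed to compound for 24 h before reading; nearly all actives have a fitted effect of over 60% in size.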 Further: potency means the concentration at half of the fitted maximal effect. Particulars: LYMP2-007 lymphoblastoid cell viability; series mostly up to 92.2 µM. The essentials: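 Human lymphoblastoid cells (2500/well) were plated in complete medium, incubated 5 hr at 37 C, then exposed to compounds for 24 hr at 37 C. Intracellular ATP was read by CellTiter-Glo luminescence after 30 min at room temperature; AC50 from Hill fits.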

Assay [7] in a line: Cell Viability - LYMP2-018 (AID 985).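 Further: compound exposure lasted 24 hr at 37 °C; plate controls were DMSO only for no effect and tetraoctylammonium bromide at 92 µM for full effect; nearly all actives have a fitted effect of over 50% in size.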 Particulars: LYMP2-018 lymphoblastoid cells, viability (qHTS); series mostly up to 92.2 µM. In a few lines:
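Human lymphoblastoid cells (2500/well) were pre-incubated 5 hr at 37 C, then exposed to compounds for 24 hr at 37 C in complete medium. Viability was read as intracellular ATP by CellTiter-Glo luminescence; AC50 values came from Hill-equation fits.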

A short description of assay [8]: Cell Viability - LYMP2-022 (AID 987).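 Further: 0% = DMSO alone and full effect = tetraoctylammonium bromide at 92 µM; nearly all actives have a fitted effect of over 55% in size.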 Particulars: LYMP2-022 lymphoblastoid cell viability; series mostly up to 92.2 µM. The essentials: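 Human lymphoblastoid cells, 2500/well, preincubated 5 hr at 37 C, then exposed to compounds over a concentration range for 24 hr at 37 C in complete medium. Viability read as intracellular ATP by CellTiter-Glo luminescence after 30 min at room temperature; AC50 from Hill fits.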

A short description of assay [9]: Cell Viability - LYMP1-002 - Assay at 24 hr (AID 993). Further: on the % scale 0 is the no-effect control and ±100 the full control effect. Particulars: LYMP1-002 lymphoblastoid cells viability; series mostly up to 92.2 µM. In a few lines:
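Human lymphoblastoid LYMP1-002 cells, 2500/well in complete medium, were treated with compounds for 24 h at 37 C; intracellular ATP was read by CellTiter-Glo luminescence. AC50 values came from Hill-equation fits of qHTS concentration-response data.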

In assay [10] the target is Bile acid receptor (Homo sapiens) (UniProt Q96RI1). In words: qHTS assay for small molecule agonists of farnesoid X receptor signaling (AID 588527; calls by dose curve;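 further: 0% = vehicle basal and 100% = reference agonist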). Particulars: HEK293T FXR-UAS-bla, beta-lactamase ratio, 16 h; stronger effect = higher value. The essentials: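 FXR-UAS-bla HEK293T cells (10% dialyzed FBS) preincubated 5-7 h at 37 C, then compounds at up to 92 uM for 16 h at 37 C. CCF4 beta-lactamase read-out after 2 h RT. Normalized to chenodeoxycholic acid (100 uM) and DMSO; Hill fit gave EC50 and efficacy.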

Assay [11] can be described thus: qHTS assay for small molecule antagonists of peroxisome proliferator-activated receptor delta signaling (AID 588535; active means well fitted inhibition curve with a large enough effect in the signal ratio, with a control signal flat, not every such curve was filed as active; the % refers to the signal ratio;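 on max response: cells co-treated with a PPAR-delta agonist as stimulator during compound exposure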). Particulars: HEK293T PPARd-UAS-bla, beta-lactamase FRET ratio, 18 h; 460 nm channel. In a few lines:
(§1)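 Cells were seeded at 4000 per well in assay medium containing 2% charcoal/dextran FBS and held 5 hrs at 37 C. Compounds were then added for 18 hrs. CCF4 substrate was applied for 2 hrs at room temperature before fluorescence reading.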

In assay [12] the target is Peroxisome proliferator-activated receptor delta (Homo sapiens) (UniProt Q03181). The assay is described as above. Particulars: HEK293T PPARd-UAS-bla, beta-lactamase FRET ratio, 18 h; series mostly up to 76.7 µM. In a few lines:
as §1

Assay [13] can be described thus: qHTS assay for small molecule activators of the nuclear factor-kappa B (NF-kB) signaling pathway (AID 651749; active means well fitted activation curve with a large enough effect in the signal ratio; the % refers to the signal ratio; further: % of control where 0% means no effect). Particulars: NF-kB-bla ME-180 cells, beta-lactamase FRET ratio, 16 h; activation: stronger effect = higher value. In a few lines: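 Incubation lasted 16 hr at 37C in 5% CO2 after 23 nL compound addition to ME-180 NF-kB-bla cells. Activation appears as beta-lactamase-mediated FRET loss.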

Assay [14] is described as follows: qHTS assay to identify small molecules that stimulate interleukin-8 (IL-8) secretion (AID 651758; active means well fitted activation curve with a large enough effect in the signal ratio; the % refers to the signal ratio; further: 0% is about no effect). Particulars: HTRF ratio (665/615); series mostly up to 92.2 µM. The essentials: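 THP-1 cells (2000/well) exposed to compound 16 h at 37 C; secreted IL-8 then detected by HTRF with cryptate- and XL665-labelled anti-IL-8 antibody pair after 1-3 h at room temperature.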

The target in assay [15] is Nuclear receptor ROR-gamma (Homo sapiens) (UniProt P51449). In words: qHTS assay for small molecule antagonists of the retinoid-related orphan receptor gamma (ROR-gamma) signaling pathway (AID 651802). Further: nearly all actives have a fitted effect of over 60% in size. Further: potency means the concentration at half of the fitted maximal effect. Particulars: ROR-gamma antagonist cell reporter assay; series mostly up to 92.2 µM. In a few lines:
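CHO cells carrying TET-inducible ROR-gamma and an ROR response element–luciferase reporter were exposed to compound, then induced with doxycycline. After 16hr at 37C, luminescence was read; lower signal indicates antagonism.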

Assay [16] in a line: Cellular Toxicity (caspase-3) N2a (AID 665).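 Further: compound exposure lasted 16 h at 37 °C before readout.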 Particulars: N2a cells, luminescence, normalized: DMSO 0%, 10 µM staurosporine 100%; at 92.2 µM (top of the series). In a few lines: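 Mouse N2a neuroblastoma cells (1500/well) were treated with compounds for 16 h at 37 °C, then caspase-3/7 activity was read by Caspase-Glo luminescence after 1 h at room temperature. Data were normalized to DMSO and 10 uM staurosporine; AC50 from Hill fits.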

The subject of assay [17] is HIV-1 nucleocapsid protein NCp7 (binding to TG oligonucleotide). In words: HIV Nucleocapsid (AID 346; call rule not given here;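 further: potency means the concentration at half of the fitted maximal effect; potency is for inhibitors that block NC binding and lower polarization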). Particulars: HIV-1 NC / fluorescein-TGTGTGTG probe, fluorescence polarization. In a few lines: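 HIV-1 NC (100 nM) binding to fluorescein-labelled ssDNA TG4xF (10 nM) in Hepes pH 7.5, 250mM NaCl, 1uM ZnCl2, TCEP and 2-mercaptoethanol; compounds pin-transferred, 1 hr room temperature, fluorescence polarization read on CCD imager.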

Assay [18] in a line: MultiTox-Fluor Cytotoxicity Assay - LYMP1-002 - Live Cells (AID 955). Further: on the % scale 0 is the no-effect control and ±100 the full control effect. Particulars: LYMP1-002 lymphoblastoid live-cell protease fluorescence viability; series mostly up to 46.1 µM. The essentials: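 Human lymphoblastoid LYMP1-002 cells, 2500/well in complete medium, rested 5 hr at 37 C, then exposed to compounds for 16 hr at 37 C. Live-cell protease cleavage of GF-AFC read by fluorescence (Ex/Em 405/510) after 60 min at room temperature; AC50 from Hill fits.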

A short description of assay [19]: qHTS assay for small molecule activators of the p53 signaling pathway (AID 651743; active means well fitted activation curve with a large enough effect in the signal ratio, not every such curve was filed as active; the % refers to the signal ratio; further: % of control where 0% means no effect). Particulars: HCT-116 p53RE-bla, beta-lactamase FRET ratio, 16 h; activation: stronger effect = higher value. The essentials: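 HCT-116 p53RE-bla, 4,000 cells/well; 5 h settle; cpd/DMSO 16 h, 37 C; LiveBLAzer B/G 2 h RT; fluorescence intensity.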

Sequence of Peroxisome proliferator-activated receptor delta (Homo sapiens) (Q03181 whole entry, looked up): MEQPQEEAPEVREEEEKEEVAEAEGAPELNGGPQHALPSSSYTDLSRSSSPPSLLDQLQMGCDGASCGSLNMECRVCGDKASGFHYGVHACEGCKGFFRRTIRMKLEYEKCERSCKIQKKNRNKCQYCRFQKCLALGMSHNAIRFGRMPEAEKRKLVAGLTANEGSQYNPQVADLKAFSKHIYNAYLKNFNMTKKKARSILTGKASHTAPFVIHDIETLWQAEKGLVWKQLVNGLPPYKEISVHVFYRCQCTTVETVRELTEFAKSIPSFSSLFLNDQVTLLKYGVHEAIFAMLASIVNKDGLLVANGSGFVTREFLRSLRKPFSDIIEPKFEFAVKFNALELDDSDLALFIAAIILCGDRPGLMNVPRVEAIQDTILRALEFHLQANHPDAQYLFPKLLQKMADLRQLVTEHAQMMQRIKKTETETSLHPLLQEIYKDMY
Sequence of Bile acid receptor (Homo sapiens) (Q96RI1 whole entry, looked up): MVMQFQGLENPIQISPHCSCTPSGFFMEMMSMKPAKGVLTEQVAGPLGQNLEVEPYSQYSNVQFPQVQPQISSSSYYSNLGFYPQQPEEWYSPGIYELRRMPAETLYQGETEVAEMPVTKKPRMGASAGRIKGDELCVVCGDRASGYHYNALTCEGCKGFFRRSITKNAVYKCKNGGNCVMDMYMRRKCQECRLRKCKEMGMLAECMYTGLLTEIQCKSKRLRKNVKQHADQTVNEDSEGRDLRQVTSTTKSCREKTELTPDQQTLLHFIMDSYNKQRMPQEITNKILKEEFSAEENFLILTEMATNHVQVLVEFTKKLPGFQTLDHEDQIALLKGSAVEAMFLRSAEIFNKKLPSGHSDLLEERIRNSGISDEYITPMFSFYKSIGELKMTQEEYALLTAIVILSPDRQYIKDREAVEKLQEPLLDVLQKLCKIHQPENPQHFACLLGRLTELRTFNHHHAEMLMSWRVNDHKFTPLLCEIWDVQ
Sequence of Nuclear receptor ROR-gamma (Homo sapiens) (P51449 whole entry, looked up): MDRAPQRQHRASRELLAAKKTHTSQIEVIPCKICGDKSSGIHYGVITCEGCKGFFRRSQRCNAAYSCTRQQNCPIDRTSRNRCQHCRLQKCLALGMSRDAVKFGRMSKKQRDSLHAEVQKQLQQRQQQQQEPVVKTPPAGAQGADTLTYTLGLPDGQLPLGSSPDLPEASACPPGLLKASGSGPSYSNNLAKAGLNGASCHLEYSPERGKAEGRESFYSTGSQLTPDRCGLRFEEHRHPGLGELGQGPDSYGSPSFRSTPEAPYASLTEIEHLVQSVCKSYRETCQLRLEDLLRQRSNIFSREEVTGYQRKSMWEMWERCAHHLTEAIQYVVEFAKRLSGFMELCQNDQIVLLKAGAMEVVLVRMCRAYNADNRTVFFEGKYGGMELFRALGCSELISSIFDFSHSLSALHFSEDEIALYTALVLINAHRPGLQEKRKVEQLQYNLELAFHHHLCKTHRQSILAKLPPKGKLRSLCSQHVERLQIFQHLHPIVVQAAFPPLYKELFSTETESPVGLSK

As to `ClC(Cl)=C(c1ccc(Cl)cc1)c1ccc(Cl)cc1`, the Potency was > 92 µM (inactive) in [1]; 37.6 µM (active) and 33.5 µM (active) in assay [15]. Moreover, the Potency result in assay [2], in assay [3], in assay [4], in assay [5], in [6] and in assay [7] was “inactive” each time. The Potency entry in assay [8], in [9], in assay [12] and in assay [14] was “inactive” in each case. Besides, the activation in assay [10] was -9.46% (inactive); in [13], 0.128% (inactive) and -1.11% (inactive) and 0.0255% (inactive). For the same compound, in [11], the max response was 6.36% and 34.1%.

For `C=CCc1ccc(OC)cc1`, in assay [1], the Potency was > 92 µM (inactive). Further, in [16], the caspase-3 activation is 0.258% (inactive). Also, the Potency result in assay [2], in assay [4], in [5], in assay [7], in [8] and in assay [12] was “inactive” each time. Also, the Potency result in [15] was “inactive”. Besides, the max response in assay [11] was -9.08%. Besides, the activation in assay [13] was -0.38% (inactive).

Regarding `O=C(Oc1ccccc1)N1CCC[C@@]2(CCN(Cc3cc(C(F)(F)F)cc(C(F)(F)F)c3)C2)C1`, the Potency in [17] was > 20 µM (inactive).

In the case of `COP(=S)(OC)Oc1ccc([N+](=O)[O-])cc1`, the Potency in assay [1] is > 92 µM (inactive). Further, the Potency entry in assay [2], in [4], in assay [5], in assay [6], in assay [7] and in [8] was “inactive” throughout. Moreover, the Potency result in assay [9] and in assay [12] was “inactive” throughout. The compound was called inactive in [18]. Further, the activation was 0.0258% (inactive) and 2.38% (inactive) in [10]; -0.601% (inactive) in [13]. The max response in [11] was -15.9%.

On to `O=C(Oc1ccccc1)N1CCC2(CCN(Cc3nccs3)CC2)CC1`, for which, in assay [17], the Potency is > 20 µM (inactive).

As for `CNC(=O)O/N=C/C(C)(C)SC`, the caspase-3 activation in assay [16] was -2.85% (inactive). Also, in assay [18], the compound was called inactive. Moreover, the Potency result in assay [3], in assay [4], in assay [5], in assay [6], in assay [7] and in [9] was “inactive” throughout. The Potency result in assay [12] and in assay [14] was “inactive” in each case. Also, the activation in assay [10] was 1.35% (inactive) and 5.69% (inactive) and 1.03% (inactive); in assay [19] it was -1.27% (inactive) and -5.37% (inactive) and -5.16% (inactive). Also, in assay [11], the max response was -48.7% and -22%.

Turning to `CCOCN(C(=O)CCl)c1c(C)cccc1CC`, the result in assay [18] was inactive. Moreover, the Potency in [5] and in assay [6] was 50.1 µM (active) in each case. Also, the activation in [13] was -2.07% (inactive) and -2.02% (inactive). Also, the Potency result in assay [14] and in assay [15] was “inactive” in each case.

On to `O=C(O)COc1ccc(Cl)cc1Cl`, for which the Potency in assay [1] was > 92 µM (inactive). Also, the Potency result in assay [2], in assay [3], in assay [4], in assay [5], in assay [6] and in [8] was “inactive” each time. Also, the activation in [19] is -2.21% (inactive) [middle of 4 runs].
